Screening data deposited in PubChem BioAssay by Broad Institute.
C diff growth: C. difficile growth inhibitors, primary screen, HTS; 0.25% of 86,000 active; growth activity, negative = inhibition, % at 16 µg/mL (by protocol); AID 1259249, 2017; Clostridium difficile clinical isolate growth, OD600, 24 h; hits give low values;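 active = mean growth activity at or below -80% and every replicate also at or below -80%; inconclusive = mean at or below -80% but some replicate above -80%; inactive = mean growth activity above -80%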;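 note: 0% = DMSO wells and -100% = levofloxacin 16 µg/mL wells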
T cruzi growth-1: T. cruzi intracellular proliferation inhibitors, primary screen, cell-based, beta-gal Tulahuen parasites, NIH3T3 host, luminescence; inhibition, % at 8.34 µM; AID 624255, 2012; T. cruzi beta-gal in NIH3T3, GalScreen luminescence, 90 h; 5.9% of 77,000 active;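 active = mean inhibition above about 93%, with at least 55% of replicates each passing it, limit read from the data, passing the limit was not always enough; inconclusive = only one of those two conditions holds; inactive = neither condition holds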
Pf Dd2 growth: P. falciparum Dd2 growth inhibitors, primary screen, SYBR Green fluorescence, single dose replicates | AID 1159554, 2015 | 72 h; hits give low values | 2.3% of 94,000 active | activity change, % at 10 µM; in the data active = activity change below about -80%; inconclusive = no clear call, values can overlap the other calls
T cruzi growth-2: T. cruzi intracellular proliferation inhibitors, confirmation, cell-based, NIH3T3 host, beta-gal parasite, luminescence, cherry-pick; inhibition, % at 8.35 µM; T. cruzi beta-gal in NIH3T3, GalScreen luminescence, 90 h; shares compounds with T cruzi growth-1; 72% of 5,600 active;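 active = mean replicate inhibition above about 95% and at least 55% of replicates individually reaching it, limit read from the data; inconclusive = only one of the two criteria is met; inactive = neither criterion is met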
T cruzi growth-3: inhibitors of intracellular T. cruzi replication, confirmation, NIH3T3 host cells, beta-gal parasites, cherry-pick, set 2; shares compounds with T cruzi growth-1; 21% of 5,600 active; inhibition, % at 2.09 µM; T. cruzi beta-gal in NIH3T3, GalScreen luminescence, 90 h;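 active = mean inhibition above about 95%, with at least 55% of replicates also reaching it, limit read from the data; inconclusive = meets just one of the two conditions; inactive = meets neither condition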;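 note: plate controls were neutral control median for no effect and positive control median for full effect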
NIH3T3 tox: cytotoxicity in mouse NIH/3T3 fibroblasts, confirmation, cytotoxicity control for T. cruzi proliferation inhibitor project, cell-based, cherry-pick, single point. shares compounds with T cruzi growth-1. NIH/3T3 viability, CellTiter-Glo ATP luminescence, 90 h. cytotoxicity (signal decrease), % at 8.35 µM. 14% of 5,600 active;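 active = mean signal decrease across replicates above about 35% based on untreated-well scatter, with enough replicates individually passing, limit read from the data; inconclusive = no rule stated though some were filed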;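 note: 0% = median of neutral control wells and 100% = median of positive control wells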
3T3 cytotox 2: NIH/3T3 fibroblast cytotoxicity, confirmation, cytotoxicity control, cell-based, cherry-pick, single point, set 2; AID 651744, 2012; shares compounds with T cruzi growth-1; NIH/3T3 viability, CellTiter-Glo ATP luminescence, 90 h; 56% of 5,600 active; inhibition, % at 24.9 µM;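 active = mean loss of cell viability signal at or above a set limit, and enough replicates individually reaching it; inconclusive = meets only the mean limit or only the replicate share; inactive = meets neither condition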;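 note: 0% = median of neutral control wells and 100% = median of positive control wells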
* = called active by the depositor; ? = inconclusive; / = no result shown. Only some compounds are listed: those with a hit (about 6.8% of all), similar ones and a draw of the others.

SMILES	C diff growth	T cruzi growth-1	Pf Dd2 growth	T cruzi growth-2	T cruzi growth-3	NIH3T3 tox	3T3 cytotox 2
CN1C(=O)c2cc(NC(=O)Cc3cccs3)ccc2OC[C@@H]2O[C@H](CC(=O)N[C@H]3CCN(Cc4ccccc4)C3)CC[C@@H]21	-8	94	/	/	/	/	/
CO[C@@H]1CN(C)C(=O)c2ccc(NC(C)=O)cc2OC[C@@H](C)N(CCc2ccccc2)C[C@@H]1C	5	/	-18	/	/	/	/
C[C@@H]1CN([C@H](C)CO)S(=O)(=O)c2ccc(C#Cc3cccc(F)c3)cc2O[C@H]1CN(C)C	14	67	-6	/	/	/	/
C[C@H](CO)N1C[C@H](C)[C@@H](CN(C)Cc2ccccc2)OCCCC[C@H](C)Oc2ccc(NS(C)(=O)=O)cc2C1=O	7	99*	-12	11	11	-8	-1
CNC[C@@H]1OCCCC[C@@H](C)Oc2ccc(NC(=O)Nc3ccc(C(F)(F)F)cc3)cc2C(=O)N([C@@H](C)CO)C[C@@H]1C	9	9	3	/	/	/	/
CC(C)NC(=O)N[C@H]1CC[C@H](CCn2cc(-c3ccccc3)nn2)O[C@H]1CO	3	32	3	/	/	/	/
O=C(c1ccccc1)N1CC[C@H]2[C@H](CO)Nc3ccc(C#Cc4cccc(F)c4)cc3[C@H]21	42	122*	-34	112*	79	10	39*
N#Cc1cccc(-c2ccc(C3[C@@H]4CN(C(=O)C5CCCCC5)C[C@H]3N4)cc2)c1 (stereo partly specified)	-14	/	-68	/	/	/	/
N#C[C@@H]1[C@H](c2ccc(-c3cccc(F)c3)cc2)[C@H](CO)N1C(=O)c1cccnc1	6	76	-31	/	/	/	/
COc1ccc(CN(C)C[C@H]2OCCCC[C@H](C)Oc3ccc(NC(=O)Nc4ccc(C(F)(F)F)cc4)cc3C(=O)N([C@@H](C)CO)C[C@H]2C)cc1	8	59	-75	/	/	/	/
C[C@@H]1CCCCO[C@@H](CN(C)C(=O)Nc2ccc(F)cc2)[C@@H](C)CN([C@H](C)CO)C(=O)c2cc(NC(=O)Nc3ccc(C(F)(F)F)cc3)ccc2O1	5	91	13	/	/	/	/
C[C@@H]1CN([C@@H](C)CO)C(=O)c2cc(N(C)C)ccc2O[C@@H](C)CCCCO[C@H]1CN(C)C(=O)c1ccccc1	-2	89	-15	/	/	/	/
COc1ccccc1NC(=O)N1CCCCN2[C@@H](CO)[C@H](c3ccc(C#Cc4ccccc4)cc3)[C@@H]2C1	8	112*	?	92	108*	118*	104*
COCC(=O)N1CC(=O)N2[C@H](CO)[C@H](c3ccc(C#CC(C)C)cc3)[C@H]2C1	-4	/	35	/	/	/	/
CNC[C@H]1Oc2cc(C#Cc3ccc(OC)cc3)ccc2S(=O)(=O)N([C@@H](C)CO)C[C@@H]1C	2	109*	-73	103*	94	-4	105*
CC(C)NC(=O)N(C)C[C@H]1Oc2cc(C#C[C@H](C)O)ccc2S(=O)(=O)N([C@H](C)CO)C[C@@H]1C	-4	/	44	/	/	/	/
COCC(=O)Nc1ccc2c(c1)C(=O)N(C)C[C@H](OC)[C@@H](C)CN(Cc1ccccn1)[C@H](C)CO2	/	9	-1	/	/	/	/
O=S(=O)(c1cccc(F)c1)N1CC[C@@H]2[C@H]1c1cc(C#Cc3ccccc3F)ccc1N[C@@H]2CO	-6	?	-9	92	108*	34	104*
CC(C)C(=O)Nc1ccc2c(c1)C(=O)N(C)[C@@H]1CC[C@H](CC(=O)N[C@H](C)c3ccccc3)O[C@H]1CO2	-8	-31	10	/	/	/	/
C[C@@H]1CN([C@@H](C)CO)C(=O)c2cccc(NC(=O)C3CCOCC3)c2O[C@H]1CN(C)Cc1ccc(C(=O)Nc2ccccc2N)cc1	2	107*	-67	105*	83	14	13
N#Cc1ccc(-c2ccc3c(c2)[C@@H]2[C@@H](CCN2Cc2cncnc2)[C@@H](CO)N3)cc1	-13	68	-35	/	/	/	/
COc1cccc(CNC(=O)c2cc3c(c(-c4cccc(-c5cccc(C#N)c5)c4)n2)[C@@H](CCO)N([S@](=O)C(C)(C)C)C3)c1	/	92	-51	/	/	/	/
Cc1ccc(S(=O)(=O)N(C)C[C@@H]2Oc3ccc(NC(=O)CCCN(C)C)cc3CC(=O)N([C@H](C)CO)C[C@@H]2C)cc1	-5	/	8	/	/	/	/
C[C@@H]1CN([C@@H](C)CO)C(=O)c2cc(NC(=O)NC3CCCCC3)ccc2O[C@@H](C)CCCCO[C@@H]1CN(C)C(=O)Nc1ccc2c(c1)OCO2	-4	16	-74	/	/	/	/
C[C@@H]1CN([C@@H](C)CO)C(=O)c2cccc(N(C)C)c2O[C@@H]1CN(C)Cc1ccc(Cl)c(Cl)c1	11	48	-25	/	/	/	/
SMILES	C diff growth	T cruzi growth-1	Pf Dd2 growth	T cruzi growth-2	T cruzi growth-3	NIH3T3 tox	3T3 cytotox 2
C[C@H](CO)N1C[C@H](C)[C@H](CN(C)Cc2cccc(C(F)(F)F)c2)Oc2ncc(C#Cc3ccccc3)cc2C1=O	/	99*	-42	102*	86	8	31*
COc1ccc(S(=O)(=O)N(C)C[C@@H]2OCCCC[C@@H](C)Oc3ccc(NC(=O)C4CCCCC4)cc3C(=O)N([C@@H](C)CO)C[C@H]2C)cc1	6	106*	-69	107*	40	9	21
Cc1ccc(-c2ccc([C@H]3[C@H]4CN(S(=O)(=O)c5cccc(C)c5)CCCCN4[C@H]3CO)cc2)cc1	-6	86	-2	/	/	/	/
COc1cccc(S(=O)(=O)N2CCCCN3[C@H](CO)[C@H](c4ccc(C#CC(C)C)cc4)[C@H]3C2)c1	54	97*	-69	106*	108*	33	103*
C[C@H](CO)N1C[C@H](C)[C@@H](CN(C)Cc2ccncc2)Oc2c(NC(=O)Nc3ccc(F)cc3)cccc2C1=O	-7	24	-65	/	/	/	/
C[C@@H]1CN([C@H](C)CO)C(=O)c2cc(C#Cc3ccccc3)cnc2O[C@H]1CN(C)S(=O)(=O)c1ccccc1F	-2	?	-55	105*	70	24	46*
C[C@@H]1CCCCO[C@H](CN(C)S(=O)(=O)c2ccccc2)[C@H](C)CN([C@@H](C)CO)C(=O)c2cc(NC(=O)Nc3ccccc3)ccc2O1	/	51	-41	/	/	/	/
CO[C@H]1CN(C)C(=O)c2cc(NC(=O)Nc3ccc(Cl)cc3)ccc2OC[C@H](C)NC[C@@H]1C	-4	-32	22	/	/	/	/
